Test systems include SR leukemia; OVCAR-8 ovarian; OVCAR-5 ovarian; OVCAR-4 ovarian; SK-OV-3 ovarian; IGROV1 ovarian; OVCAR-3 ovarian; HS 578T breast; NCI/ADR-RES ovarian; T-47D breast; BT-549 breast; MDA-MB-435 melanoma; SW-620 colon; MCF7 breast; HCT-116 colon; HCC-2998 colon; KM12 colon; RPMI-8226 leukemia.
Common to all, as to experiment: NCI-60 one-dose screen, 48 h (100 = growth as untreated, 0 = no growth, -100 = all killed)
Common to all, as to conditions: 10 µM unless noted

The text below walks through data of PubChem BioAssay (NCI).

Compounds without any hit were thinned out: in the full panel of roughly 83,000, 20% have a hit.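 96-well plates, one dose, 48 hours. Percent growth reported; active if below 10.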 Unmarked numbers belong to inactive results. Calls of active or inactive are those of the source.

As to `CC(=O)c1c(Nc2cccc(F)c2)[nH]c2c(Cl)cc(Cl)c(Cl)c2c1=O`, the growth in the experiment on SR leukemia was 14.8%; in the experiment with OVCAR-8 ovarian, 7.74% (active); in the experiment with OVCAR-5 ovarian it was 15.3%; with OVCAR-4 ovarian, 13.5%; in the experiment on SK-OV-3 ovarian, 1.25% (active); with IGROV1 ovarian it was 17.9%. The growth with OVCAR-3 ovarian is 14.8%; in the experiment with HS 578T breast, 4.68% (active); in the experiment with NCI/ADR-RES ovarian, 3.89% (active); in the experiment with T-47D breast, -11.1% (active); in the experiment with BT-549 breast, 8.92% (active); with MDA-MB-435 melanoma it was 2.08% (active). The growth with SW-620 colon was 9.59% (active); in the experiment on MCF7 breast, 2.73% (active); with HCT-116 colon, 5.08% (active); with HCC-2998 colon it was 10.7%; in the experiment on KM12 colon it was 4.18% (active).

Take `CC/C(=C(/c1ccc(O)cc1)c1ccc(OCCN2CCCCC2)cc1)c1ccc(OC)cc1`: the growth was -23.3% (active) in the experiment on SR leukemia; 90.9% in the experiment with OVCAR-5 ovarian; 90.4% in the experiment on OVCAR-4 ovarian; 99.3% in the experiment with SK-OV-3 ovarian; 85.3% with IGROV1 ovarian; 66.1% with OVCAR-3 ovarian. In addition, the growth in the experiment with HS 578T breast is 92.2%; in the experiment with NCI/ADR-RES ovarian, 77.6%; in the experiment on T-47D breast, 43.4%; in the experiment with BT-549 breast, 79.2%; in the experiment on MDA-MB-435 melanoma it was 13.2%; in the experiment with SW-620 colon, 73.5%. For the same compound, the growth is 11.5% with MCF7 breast, 27.9% in the experiment on HCT-116 colon, 87.2% with HCC-2998 colon and 52.4% with KM12 colon.

`O=C1C=CC2(O)OC/C(=C\c3ccccc3)C(O)=C2C1=O` (centres undefined): the growth in the experiment with SR leukemia was 6.55% (active); in the experiment with OVCAR-8 ovarian, 8.41% (active); with OVCAR-5 ovarian it was 29.3%; in the experiment with OVCAR-4 ovarian, 30.4%; in the experiment on SK-OV-3 ovarian, 86.6%; in the experiment on IGROV1 ovarian it was -13% (active). Also, the growth in the experiment on OVCAR-3 ovarian was 11.7%; in the experiment with HS 578T breast, 39%; in the experiment with NCI/ADR-RES ovarian, 16.7%; in the experiment on T-47D breast it was -19.8% (active); with BT-549 breast it was -1.66% (active); with MDA-MB-435 melanoma it was 15.8%. The growth with SW-620 colon is 5.52% (active); in the experiment with MCF7 breast it was 23.4%; in the experiment with HCT-116 colon, -9.7% (active); with HCC-2998 colon, 80.6%; with KM12 colon, -16.9% (active).

For `COc1ccc(/C=N/NC(=O)Cn2c(-c3ccc(S(C)(=O)=O)cc3)nc3ccccc32)cc1`, the growth was 100% in the experiment on SR leukemia; 111% in the experiment with OVCAR-8 ovarian; 99.7% in the experiment with OVCAR-5 ovarian; 117% in the experiment with OVCAR-4 ovarian; 117% in the experiment on SK-OV-3 ovarian; 91.4% in the experiment with IGROV1 ovarian. The growth in the experiment on OVCAR-3 ovarian is 103%; in the experiment with HS 578T breast, 92.4%; in the experiment on NCI/ADR-RES ovarian, 104%; in the experiment on T-47D breast it was 102%; with BT-549 breast it was 103%; with MDA-MB-435 melanoma it was 97.8%. Further, the growth is 97.6% in the experiment on SW-620 colon; 88.6% in the experiment on MCF7 breast; 91.7% with HCT-116 colon; 95.7% with HCC-2998 colon; 104% with KM12 colon.

Consider `C=CN(C(=O)N1CCN(c2cc3c(cc2F)c(=O)c(C(=O)O)cn3C2CC2)CC1)c1nc(-c2ccc(Cl)cc2)cs1`, for which the growth was 33.2% with SR leukemia; 67.3% in the experiment on OVCAR-8 ovarian; 85.7% in the experiment on OVCAR-5 ovarian; 78.4% in the experiment on OVCAR-4 ovarian; 74.7% in the experiment with SK-OV-3 ovarian; 21.4% in the experiment with IGROV1 ovarian. Further, the growth with OVCAR-3 ovarian was 53.9%; in the experiment with HS 578T breast, 54.3%; in the experiment with NCI/ADR-RES ovarian, 90.6%; with T-47D breast, 76.2%; in the experiment on BT-549 breast, 63.1%; with MDA-MB-435 melanoma it was 74.8%. For the same compound, the growth is 93.9% in the experiment with SW-620 colon; 51.3% in the experiment with MCF7 breast; 24.1% in the experiment with HCT-116 colon; 95.9% in the experiment on HCC-2998 colon; 61.8% in the experiment with KM12 colon.

With `O=C1O[C@@H](c2ccccc2Cl)[C@@H]2c3cc4c(cc3CCN12)OCO4`, the growth was 100% with SR leukemia; 98.7% with OVCAR-8 ovarian; 113% in the experiment on OVCAR-5 ovarian; 104% with OVCAR-4 ovarian; 119% in the experiment on SK-OV-3 ovarian; 94% with IGROV1 ovarian. For the same compound, the growth was 100% in the experiment with OVCAR-3 ovarian; 101% in the experiment on HS 578T breast; 104% in the experiment on NCI/ADR-RES ovarian; 69.9% in the experiment with T-47D breast; 101% in the experiment on BT-549 breast; 105% in the experiment on MDA-MB-435 melanoma. For the same compound, the growth was 97.2% with SW-620 colon; 103% in the experiment on MCF7 breast; 94.9% in the experiment with HCT-116 colon; 106% in the experiment on HCC-2998 colon; 97.8% in the experiment on KM12 colon.

Consider `CCOC(=O)c1nnn(-c2no[n+]([O-])c2-c2ccc(OC)cc2)c1COc1cccc2cccnc12`, for which the growth was 6.52% (active) in the experiment on SR leukemia; 4.48% (active) with RPMI-8226 leukemia; 48.6% in the experiment on OVCAR-5 ovarian; 12.4% in the experiment with SK-OV-3 ovarian; 23.5% in the experiment with IGROV1 ovarian; 16.8% with OVCAR-3 ovarian. In addition, the growth in the experiment with HS 578T breast was 24.8%; with NCI/ADR-RES ovarian, 9.15% (active); in the experiment on T-47D breast, 53.1%; in the experiment with BT-549 breast, -14.7% (active); in the experiment with MDA-MB-435 melanoma it was 9.72% (active); with SW-620 colon, 26%. For the same compound, the growth was 15.2% with MCF7 breast, 9.49% (active) in the experiment on HCT-116 colon, 55.4% in the experiment with HCC-2998 colon and 19.7% in the experiment on KM12 colon.

`O=c1oc2ccccc2cc1-c1nn(-c2ccccc2)cc1-c1nn[nH]n1`: the growth with SR leukemia was 92.4%; with OVCAR-8 ovarian it was 104%; with OVCAR-5 ovarian, 93.2%; with OVCAR-4 ovarian, 97.9%; in the experiment on SK-OV-3 ovarian it was 99.8%; in the experiment on IGROV1 ovarian, 99.1%. Besides, the growth was 114% with OVCAR-3 ovarian; 105% in the experiment on HS 578T breast; 102% with NCI/ADR-RES ovarian; 103% in the experiment on BT-549 breast; 99.5% with MDA-MB-435 melanoma; 102% in the experiment on SW-620 colon. Also, the growth with MCF7 breast was 94.8%; in the experiment on HCT-116 colon, 96.5%; with HCC-2998 colon, 110%; in the experiment on KM12 colon it was 106%.

For `OC1CSSC1Cn1cnc2c(Nc3ccc(OCc4cccc(F)c4)c(Cl)c3)ncnc21` (centres undefined), the growth in the experiment with SR leukemia is -29.9% (active); with OVCAR-8 ovarian, 37.4%; in the experiment on OVCAR-5 ovarian, 41%; in the experiment with SK-OV-3 ovarian it was -8.67% (active); in the experiment on IGROV1 ovarian it was 41.4%; in the experiment with OVCAR-3 ovarian it was -70.2% (active). Moreover, the growth was 59.2% in the experiment with HS 578T breast; 1.93% (active) in the experiment with NCI/ADR-RES ovarian; 19.8% with T-47D breast; 52.9% with BT-549 breast; -77.1% (active) in the experiment with MDA-MB-435 melanoma; -20.3% (active) with SW-620 colon. The growth in the experiment on MCF7 breast is -60.1% (active); in the experiment on HCT-116 colon it was -33.1% (active); in the experiment on HCC-2998 colon, -81.7% (active); in the experiment on KM12 colon, -60.3% (active).
